According to PubChem BioAssay AID1159580 (chemical genetic matrix, 2015):
“And” between values parts separate entries of the source, which are not always exact repeats. Identical values can stand only once. The whole screen tested about 5,500 compounds, of which about 2,000 (36%) were called active. Another 18% or so got no clear call; they are omitted. No stated cut-off is given here; in the data, active means normalized growth mostly below about 0.91 (no sharp cut-off); inconclusive means no clear call, values can overlap the other calls; inactive means mostly above about 0.92. The list shows a part of the results.

Assay: chemical genetic growth profiling, strain panel (AID 1159580);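 further: tested at 20 µM; growth read once vehicle control cultures reached saturation at 30 °C; 1 = growth at the plate median or of vehicle wells; lower values mean less growth of the strain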
Details: S. cerevisiae deletion strains, growth OD

Measured: normalized growth

C=C(C)C1Cc2c(ccc3c(=O)c4c(oc23)COc2cc(OC)c(OC)cc2-4)O1 (stereo unspecified)
inactive: locus YAL021C, strain ccr4, active compounds read low 1.01 | locus YAL026C, strain drs2, active compounds read low 0.999 | locus YAL030W, strain snc1, active compounds read low 0.987 | locus YBL061C, strain skt5, active compounds read low 0.999 | locus YBR009C, strain hhf1, active compounds read low 1 | locus YBR021W, strain FUR4, active compounds read low 1.05 | locus YBR023C, strain chs3, active compounds read low 0.998 | locus YBR171W, strain sec66, active compounds read low 0.99 | locus YBR229C, strain ROT2, active compounds read low 1 | locus YBR231C, strain swc5, active compounds read low 1.01 | locus YBR279W, strain paf1, active compounds read low 1 | locus YCL011C, strain gbp2, active compounds read low 0.989 | locus YCL016C, strain dcc1, active compounds read low 0.995 | locus YCL029C, strain bik1, active compounds read low 1 | locus YCL061C, strain MRC1, active compounds read low 0.996 | locus YCL069W, strain vba3, active compounds read low 0.999 | locus YCR088W, strain abp1, active compounds read low 0.996 | locus YDL005C, strain med2, active compounds read low 0.997 | locus YDL035C, strain GPR1, active compounds read low 1.04 | locus YDL040C, strain nat1, active compounds read low 0.991 | locus YDL074C, strain BRE1, active compounds read low 1.04 | locus YDL101C, strain DUN1, active compounds read low 0.994 | locus YDL134C, strain PPH21, active compounds read low 1.01 | locus YDL185W, strain tfp1, active compounds read low 0.956 | locus YDL192W, strain arf1, active compounds read low 1.03 | locus YDR001C, strain nth1, active compounds read low 1 | locus YDR069C, strain doa4, active compounds read low 1 | locus YDR101C, strain arx1, active compounds read low 1.04 | locus YDR137W, strain rgp1, active compounds read low 0.926 | locus YDR150W, strain NUM1, active compounds read low 0.989 | locus YDR159W, strain sac3, active compounds read low 1.01 | locus YDR162C, strain NBP2, active compounds read low 1.04 | locus YDR195W, strain ref2 0.998 | locus YDR297W, strain sur2, active compounds read low 0.995 | locus YDR318W, strain mcm21, active compounds read low 1.01 | locus YDR334W, strain swr1, active compounds read low 0.982 | locus YDR335W, strain msn5, active compounds read low 1 | locus YDR388W, active compounds read low 0.997 | locus YDR392W, strain spt3, active compounds read low 0.982 | locus YDR502C, strain sam2, active compounds read low 1.01 | locus YEL003W, strain gim4, active compounds read low 0.991 | locus YEL037C, strain rad23, active compounds read low 0.997 | locus YEL061C, strain CIN8 (second series), active compounds read low 1 | locus YEL061C, strain CIN8, active compounds read low 1 | locus YER015W, strain faa2, active compounds read low 1 | locus YER016W, strain bim1, active compounds read low 0.994 | locus YER110C, active compounds read low 1 | locus YER111C, strain swi4, active compounds read low 1.01 | locus YER155C, strain BEM2 (second series), active compounds read low 1.01 | locus YER155C, strain BEM2, active compounds read low 0.99 | locus YER167W, strain BCK2, active compounds read low 0.988 | locus YFR010W, strain ubp6, active compounds read low 0.988 | locus YGL078C, strain dbp3, active compounds read low 0.987 | locus YGL086W, strain mad1, active compounds read low 0.995 | locus YGL167C, strain pmr1, active compounds read low 1.01 | locus YGL173C, strain kem1, active compounds read low 0.996 | locus YGL227W, strain vid30, active compounds read low 1.01 | locus YGL240W, strain doc1, active compounds read low 1.01 | locus YGL248W, strain PDE1, active compounds read low 0.999 | locus YGL253W, strain hxk2, active compounds read low 1 | locus YGR135W, strain pre9, active compounds read low 0.983 | locus YGR229C, strain SMI1, active compounds read low 0.988 | locus YGR252W, strain gcn5, active compounds read low 1.06 | locus YHR013C, strain ard1, active compounds read low 1.01 | locus YHR027C, strain rpn1, active compounds read low 0.99 | locus YHR030C, strain SLT2, active compounds read low 0.973 and 1.01 | locus YHR079C, strain IRE1 (second series), active compounds read low 1 | locus YHR079C, strain IRE1, active compounds read low 1.06 | locus YHR094C, strain hxt1, active compounds read low 0.979 | locus YHR129C, strain ARP1, active compounds read low 1.01 | locus YHR142W, strain chs7, active compounds read low 1.01 | locus YHR200W, strain rpn10, active compounds read low 1.01 | locus YIL066C, strain RNR3, active compounds read low 1 | locus YIL073C, strain SPO22, active compounds read low 0.927 | locus YIL125W, strain kgd1, active compounds read low 0.998 | locus YIR030C, strain dcg1, active compounds read low 0.999 | locus YJL092W, strain hpr5, active compounds read low 0.993 | locus YJL095W, strain BCK1 (second series), active compounds read low 0.998 | locus YJL095W, strain BCK1, active compounds read low 1.03 and 1.01 | locus YJL115W, strain asf1, active compounds read low 0.974 | locus YJL129C, strain trk1, active compounds read low 0.993 | locus YJL134W, strain LCB3, active compounds read low 0.998 | locus YJL154C, strain vps35, active compounds read low 0.99 | locus YJL164C, strain tpk1, active compounds read low 1 | locus YJL166W, strain qcr8, active compounds read low 1.01 | locus YJL168C, strain set2, active compounds read low 0.998 | locus YJL187C, strain SWE1 (second series), active compounds read low 0.995 | locus YJL187C, strain SWE1, active compounds read low 1.01 | locus YJR043C, strain POL32, active compounds read low 1.04 | locus YJR066W, strain TOR1, active compounds read low 0.986 | locus YKL009W, strain mrt4, active compounds read low 1 | locus YKL068W, active compounds read low 0.982 | locus YKL085W, strain MDH1 (second series), active compounds read low 0.997 | locus YKL085W, strain MDH1, active compounds read low 0.997 | locus YKL160W, strain elf1, active compounds read low 1.01 | locus YKL190W, strain CNB1, active compounds read low 0.992 | locus YKR001C, strain vps1, active compounds read low 1.03 | locus YKR026C, strain gcn3, active compounds read low 0.999 | locus YKR091W, strain srl3, active compounds read low 0.999 | locus YLL001W, strain dnm1, active compounds read low 0.995 | locus YLL026W, active compounds read low 0.993 | locus YLL041C, strain sdh2, active compounds read low 0.978 | locus YLR027C, strain aat2, active compounds read low 0.986 | locus YLR039C, strain RIC1, active compounds read low 0.99 | locus YLR058C, strain SHM2, active compounds read low 1.02 | locus YLR102C, strain apc9, active compounds read low 0.993 | locus YLR113W, strain HOG1, active compounds read low 0.992 | locus YLR221C, strain rsa3, active compounds read low 1 | locus YLR258W, strain gsy2, active compounds read low 0.991 | locus YLR262C, strain YPT6 (second series), active compounds read low 1 | locus YLR262C, strain YPT6, active compounds read low 0.969 | locus YLR268W, strain sec22, active compounds read low 1.04 | locus YLR320W, strain mms22, active compounds read low 1.02 | locus YLR330W, strain CHS5, active compounds read low 1 | locus YLR342W, strain FKS1 (second series), active compounds read low 1.06 | locus YLR342W, strain FKS1, active compounds read low 1 | locus YLR357W, strain rsc2, active compounds read low 1.02 | locus YLR370C, strain arc18, active compounds read low 1.01 | locus YLR371W, strain rom2, active compounds read low 0.98 | locus YLR384C, strain iki3, active compounds read low 1 | locus YLR418C, strain cdc73, active compounds read low 1.05 | locus YML016C, strain PPZ1, active compounds read low 0.999 | locus YML032C, strain rad52, active compounds read low 1.01 | locus YML120C, strain ndi1, active compounds read low 1.01 | locus YML124C, strain tub3, active compounds read low 0.992 | locus YMR058W, strain fet3, active compounds read low 1 | locus YMR078C, strain ctf18, active compounds read low 0.998 | locus YMR125W, strain sto1, active compounds read low 0.998 | locus YMR129W, active compounds read low 0.996 | locus YMR205C, strain PFK2, active compounds read low 1.02 | locus YMR223W, strain ubp8, active compounds read low 1.01 | locus YMR231W, strain pep5, active compounds read low 0.996 | locus YMR307W, strain GAS1, active compounds read low 1.18 | locus YNL067W, strain RPL9B, active compounds read low 0.984 | locus YNL071W, strain lat1, active compounds read low 0.981 | locus YNL153C, strain GIM3, active compounds read low 0.991 | locus YNL183C, strain NPR1, active compounds read low 0.988 | locus YNL209W, strain ssb2, active compounds read low 0.999 | locus YNL233W, strain BNI4, active compounds read low 1.03 | locus YNL248C, strain rpa49, active compounds read low 0.991 | locus YNL250W, strain rad50, active compounds read low 0.962 | locus YNL271C, strain bni1, active compounds read low 0.99 | locus YNL298W, strain CLA4, active compounds read low 1 | locus YNL307C, strain MCK1, active compounds read low 0.993 | locus YNL322C, strain KRE1 (second series), active compounds read low 1 | locus YNL322C, strain KRE1, active compounds read low 0.999 | locus YNR049C, strain mso1, active compounds read low 1 | locus YNR052C, strain pop2, active compounds read low 0.991 | locus YOL012C, strain htz1 1.59 | locus YOL147C, strain pex11, active compounds read low 0.992 | locus YOR001W, strain rrp6, active compounds read low 0.99 | locus YOR061W, strain CKA2, active compounds read low 1 | locus YOR069W, strain VPS5, active compounds read low 0.996 | locus YOR070C, strain gyp1, active compounds read low 0.99 | locus YOR080W, strain dia2, active compounds read low 1 | locus YOR083W, strain WHI5, active compounds read low 1.01 | locus YOR106W, strain vam3, active compounds read low 1.02 | locus YOR136W, strain idh2, active compounds read low 1 | locus YOR144C, strain elg1, active compounds read low 0.999 | locus YOR184W, strain ser1, active compounds read low 1.07 | locus YOR231W, strain MKK1, active compounds read low 1.03 | locus YOR265W, strain rbl2, active compounds read low 0.993 | locus YOR270C, strain vph1, active compounds read low 1 | locus YOR290C, strain snf2, active compounds read low 0.998 | locus YOR316C, strain cot1, active compounds read low 0.982 | locus YPL051W, strain arl3, active compounds read low 1.01 | locus YPL078C, strain atp4, active compounds read low 1.01 | locus YPL106C, strain sse1, active compounds read low 0.992 | locus YPL240C, strain hsp82, active compounds read low 0.976 | locus YPL241C, strain CIN2, active compounds read low 0.991 | locus YPL256C, strain CLN2, active compounds read low 1.03 | locus YPR119W, strain clb2, active compounds read low 0.988 | locus YPR141C, strain kar3, active compounds read low 0.974 | locus YPR163C, strain tif3, active compounds read low 0.974 | locus YPR167C, strain met16, active compounds read low 1.01 | strain wtn01, active compounds read low 1.03
